A selection: hits, their analogues and other compounds. The true share with any hit is near 8%.
SW480 rereplic: induces DNA re-replication in SW480 colon adenocarcinoma cells. AID 624297. Potency, µM (highest dose often 46.1 µM), for inactives: top-dose re-replication activation, most hits filed as activators. SW480 DNA re-replication, Hoechst DNA content imaging, 48 h. hit rate 1.8% among 340,000; note: % of control where 0% means no effect; nearly all actives have a fitted effect of over 55% in size
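250 cells/well; 23 nL cpd via pin tool; 48 hr, 37 C, 5% CO2; Hoechst 40 min; imager read of total nuclear intensity, ex 405/em 500-530 nm.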
KB-V1 cytotox: kills drug-selected multidrug resistant KB-V1 cells; KB-V1 MDR cells viability, CellTiter-Glo, 72 h; Potency, µM (top dose mostly 46.1 µM), usual class: cytotoxic; hit rate 3.4% among 400,000; note: % is set by controls: 0 for no effect and ±100 for the full control effect; nearly all actives have a fitted effect of over 60% in size
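Readout: CellTiter-Glo luminescence, 10 min after addition. Cells: KB-V1 MDR subline, 72 h at 37 degrees C with compound. Analysis: corrected, normalized data fitted to concentration-effect curves.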
KB-3-1 tox: kills parental KB-3-1 adenocarcinoma cells; hit rate 1.4% among 400,000; Potency, µM (doses to about 46.1 µM), hits mostly cytotoxic; AID 1347075; KB-3-1 viability, CellTiter-Glo ATP luminescence, 72 h; note: % is set by controls: 0 for no effect and ±100 for the full control effect; nearly all actives have a fitted effect of over 60% in size
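72 h, 37 °C compound treatment of KB-3-1 parental cells; CellTiter-Glo added, 10 min, luminescence read. Data corrected against DMSO-only plates and normalized before curve fitting.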
HT1080 IDH1KD tx: toxicity to HT-1080 IDH1 knockdown cells (counter line). Potency, µM (titrated, usually from 46.1 µM), for the others: at the top dose activity, negative = toxicity, usual class: cytotoxic. AID 686971. HT-1080 IDH1 knockdown viability, ATP luminescence, 48 h. hit rate 2% among 360,000;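 note: 0% = DMSO wells and -100% = cell-free medium wells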
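Luminescent ATP read-out (CellTiter-Glo, 10 min at room temperature) after 48 h compound exposure at 37 °C gave viability of IDH1-knockdown HT-1080 cells. Activity was normalised to DMSO and cell-free wells, then fitted as concentration-response curves.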
HT1080-NT tox: kills 2HG-producing HT-1080-NT fibrosarcoma cells. HT-1080-NT fibrosarcoma viability, CellTiter-Glo ATP luminescence, 48 h. Potency, µM (highest dose often 46.1 µM), for the others: at the highest dose activity, negative = less viability, usual class: cytotoxic. hit rate 1.6% among 360,000. AID 686970;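 note: NT is the 2HG producing partner of a matched IDH1 knockdown line; 0% = DMSO-treated cells and -100% = media-only wells without cells; nearly all actives have a fitted effect of over 55% in size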
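Toxicity toward the 2HG-producing NT line was scored as %Activity, normalised to DMSO and no-cell wells, from CellTiter-Glo luminescence after 48 hours' treatment.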
MCF10A rerep: inducers of DNA re-replication in MCF 10A breast cells; AID 624296; Potency, µM (highest dose often 46.1 µM), without a hit: at the top dose activity, positive = re-replication, usual class: activators; hit rate 2.9% among 350,000; MCF 10A DNA re-replication, Hoechst nuclear intensity, 48 h; note: % of control where 0% means no effect; nearly all actives have a fitted effect of over 50% in size
The depositor's hits bear a star; i = inactive; ? = inconclusive; nt = not tested or not shown; [ ] = dose if it differs, or a comment. Calls come from the whole dose curve; as a rule, active = well fitted curve in the direction sought with a large enough effect; inconclusive = small, poorly fitted or top-dose-only effect, or another doubt; inactive = no such curve, though single readings can be large; an effect the other way counts as inactive or inconclusive. Potency is the fitted concentration of half-maximal effect.

SMILES	SW480 rereplic	KB-V1 cytotox	KB-3-1 tox	HT1080 IDH1KD tx	HT1080-NT tox	MCF10A rerep
NC(=O)c1ccc(NC(=O)CSc2nnc(C3CC3)n2C2CC2)cc1	-15%	i	i	16%	7%	-38%
COC(=O)N1C(=O)[C@](c2ccc(Cl)cc2)(C(C)C)N1C(=O)OC	?	i	i	-13%	-24%	?
CCn1c(C(=O)N2CCCC(C(=O)O)C2)cc2sccc21 (configuration not stated)	9%	i	i	-4%	-5%	2%
COc1cc(N[C@@H](C)CCCN)c2ncccc2c1	?	nt	nt	nt	nt	-4%[20.6 µM]
O=S(=O)(Nc1ccc(O)c(Sc2nc3ccccc3s2)c1)c1ccc(Cl)cc1	-136%	16µM*	?	-17%	2%	21µM*
Cc1ccc(C2c3cccn3CCN2S(=O)(=O)c2ccc([N+](=O)[O-])cc2)cc1 (configuration not stated)	nt	i	i	nt	nt	nt
CCOC(=O)c1cccc(NC(=O)CSc2nc3cc4ccccc4cc3[nH]2)c1	nt	i	i	nt	nt	nt
C#CC[N+]1(CC#Cc2cccc(C)c2)CCCCC1	-2%	i	?	?	-22%	2%
CCOC(=O)CSc1nc2ccccc2c(=O)n1CCN1CCOCC1	-1%	13µM*	i	1%	6%	-2%
CC(C)CN(C(=O)COC(=O)CSc1ccccc1F)c1c(N)n(Cc2ccccc2)c(=O)[nH]c1=O	-5%	?	i	2%	-1%	0%
Cc1nc2c(cnn2CCO)c(=O)[nH]1	-2%	i	i	14%	-2%	-22%
COc1cc(Cl)c(CN2CCC(CCC(=O)NC3CC3)CC2)cc1OC	-46%	i	i	-3%	0%	0.58µM*
COc1ccc(NC(=O)CSc2cc(C)nc3c(-c4ccccc4)cnn23)cc1	?	i	i	5%	4%	9.2µM*
CNC(=S)N/N=C/c1cn(CCOc2ccc(OC)cc2)c2ccccc12	6%	?	i	-13%	-14%	?
C=CC[C@H](CC(=O)N[C@H](CO)Cc1ccccc1)C(=O)N[C@@H](COC(=O)[C@@H](CC=C)CC(=O)OC(C)(C)C)Cc1c[nH]c2ccccc12	15%	i	?	?	-20%	29%
C(#Cc1ccccc1)C[N+]1(CC#Cc2ccccc2)CCCCC1	-1%	i	18µM*	?	?	0%
Cc1ccc(NC(=O)CSCc2cc(=O)c3ccccc3[nH]2)c(C)c1	nt	i	i	nt	nt	nt
Cc1cccc(-c2nc(CN3CCCC(C(=O)NC4CCCCCC4)C3)c(C)o2)c1 (configuration not stated)	?	21µM*	i	?	20µM*	?
Cc1cc(N2CCN(c3nc(-c4ccc([N+](=O)[O-])cc4)cs3)CC2)c2ccccc2n1	6%	?	i	?	18µM*	?
Cc1ccc(-c2nnc(NC(=O)c3ccco3)s2)cc1	-13%	i	i	17%	25%	-15%
COCCN1C=C(C(=O)OC)C(c2ccccc2Cl)C(C(=O)OC)=C1	21µM*	i	i	15%	1%	13µM*
Cc1cc(C)n(-c2nc(NCCN(C)C)c3c4c(sc3n2)CCCC4)n1	?	?	i	21µM*	21µM*	?
Cc1ccc2nc(NC(=O)CCNS(=O)(=O)c3ccc(Br)s3)sc2c1	0%	18µM*	i	?	?	?
CCCCc1c(C)c(C#N)c2[nH]c3ccccc3n2c1=O	-1%	?	?	-7%	-5%	18µM*
COc1cccc(-n2c(=O)c3c4c(sc3n(Cc3ccccc3C#N)c2=O)CCCC4)c1	nt	i	i	nt	nt	nt
SMILES	SW480 rereplic	KB-V1 cytotox	KB-3-1 tox	HT1080 IDH1KD tx	HT1080-NT tox	MCF10A rerep
CN(Cc1ccccc1)C(=O)Cn1ncc2c3ccccc3n(Cc3cccc(Cl)c3)c2c1=O	nt	i	i	nt	nt	nt
O=C(NCC1CC1(Cl)Cl)Nc1ccc(Cl)c(Cl)c1 (configuration not stated)	?	?	?	29µM*	18µM*	18µM*
CCCCN(C(=O)Cc1ccc(S(=O)(=O)N2CCOCC2)s1)c1c(N)n(CCCC)c(=O)[nH]c1=O	-4%	i	i	9%	0%	0%
COc1ccc(CCn2c(C3CCCCC3)nc3c(c(=O)c4ccccc4n3C)c2=O)cc1	-22%	18µM*	?	?	?	3.7µM*
Cc1cc(C)cc(-n2ncc3c2CCCC3NC(=O)c2ccccc2N2CCOCC2)c1 (configuration not stated)	21µM*	?	?	16µM*	?	?
CCOC(=O)c1c(NC(=O)/C=C/c2ccc3c(c2)OCO3)sc(C)c1CC	2%	i	21µM*	-6%	-2%	8.2µM*
COc1ccccc1OCCCn1cc(C#N)c2ccccc21	-2%	5.2µM*	12µM*	0%	0%	10%
Cc1n[nH]c(C)c1CCc1nc2c3ccccc3nc(SCC(=O)Nc3ccc(F)cc3)n2n1	nt	i	i	nt	nt	nt
COCCNc1nnc(SCC(=O)Nc2cc(-c3ccccc3)nn2-c2ccccc2)s1	-3%	16µM*	i	6%	-9%	1%
CCN(CC(=O)NCc1ccc(F)cc1)C(=O)COc1ccc(C)c(C)c1	-7%	18µM*	i	-2%	1%	-2%
S=C(Nc1ccc(Cl)cc1)NC1CC2CCC(C1)N2Cc1ccccc1 (configuration not stated)	14%	?	?	18µM*	?	?
S=C(Nc1ccccc1)N1CCn2cccc2C1c1cccnc1 (configuration not stated)	-8%	16µM*	i	-1%	5%	-5%
Cc1ccc(NC(=O)c2cc(NC(=O)c3ccco3)ccc2N2CCCCC2)cc1	-44%	i	i	?	-28%	28%
CCN(CC)CCCN(Cc1cc2cc3c(cc2[nH]c1=O)OCO3)C(=S)Nc1ccccc1OC	-72%	?	i	-10%	-15%	6%
Cc1cnc(C(=O)OCc2cc(=O)n3c(C)cccc3n2)cn1	-11%	i	i	15%	4%	-2%
N=c1c2c(-c3ccccc3)c(-c3ccccc3)n(Cc3ccco3)c2ncn1CCCN1CCOCC1	?	21µM*	21µM*	13µM*	?	?
COC(=O)c1ccc(C(=O)OC)c(NC(=S)N2CCC(C)CC2)c1	?	16µM*	i	8%	8%	-62%
CCOC(=O)c1cnc2c(OC)cccc2c1Nc1cccc(O)c1	nt	13µM*	?	nt	nt	nt
COc1cc(-c2coc3c(C(=O)NCc4ccccc4)cccc23)ccc1O	nt	i	i	?	18µM*	nt
